Tests used:
Assay in all cases: log2 ratio of Biotin-Ahx-Ub-VS probe labelling (fragment/DMSO); higher = less target engagement (more negative = stronger competition), active = hit call of the paper (q ≤ 0.05, log2 ratio ≤ -1)
Conditions in all cases: compound concentration: 200 uM; treatment time: 3 h
USP34 = USP34 (UniProt Q70CQ2)
Procedure, shortened: (§1)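 Labelled DUBs were enriched with NeutrAvidin, digested with LysC and trypsin, and run by diaPASEF LC-MS/MS. The labelling used Biotin-Ahx-Ub-VS at 0.5 µM final for 1 h on HEK293T lysate (495 µg per sample) previously treated in triplicate with fragment at 200 µM or vehicle for 3 h. Values are average log2 fragment/vehicle ratios by unpaired t-test on global-median-normalised Spectronaut quantities of proteins with ≥2 unique peptides.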

USP36 = biological target: T1, USP36 (UniProt Q9P275)
T1 sequence (whole entry): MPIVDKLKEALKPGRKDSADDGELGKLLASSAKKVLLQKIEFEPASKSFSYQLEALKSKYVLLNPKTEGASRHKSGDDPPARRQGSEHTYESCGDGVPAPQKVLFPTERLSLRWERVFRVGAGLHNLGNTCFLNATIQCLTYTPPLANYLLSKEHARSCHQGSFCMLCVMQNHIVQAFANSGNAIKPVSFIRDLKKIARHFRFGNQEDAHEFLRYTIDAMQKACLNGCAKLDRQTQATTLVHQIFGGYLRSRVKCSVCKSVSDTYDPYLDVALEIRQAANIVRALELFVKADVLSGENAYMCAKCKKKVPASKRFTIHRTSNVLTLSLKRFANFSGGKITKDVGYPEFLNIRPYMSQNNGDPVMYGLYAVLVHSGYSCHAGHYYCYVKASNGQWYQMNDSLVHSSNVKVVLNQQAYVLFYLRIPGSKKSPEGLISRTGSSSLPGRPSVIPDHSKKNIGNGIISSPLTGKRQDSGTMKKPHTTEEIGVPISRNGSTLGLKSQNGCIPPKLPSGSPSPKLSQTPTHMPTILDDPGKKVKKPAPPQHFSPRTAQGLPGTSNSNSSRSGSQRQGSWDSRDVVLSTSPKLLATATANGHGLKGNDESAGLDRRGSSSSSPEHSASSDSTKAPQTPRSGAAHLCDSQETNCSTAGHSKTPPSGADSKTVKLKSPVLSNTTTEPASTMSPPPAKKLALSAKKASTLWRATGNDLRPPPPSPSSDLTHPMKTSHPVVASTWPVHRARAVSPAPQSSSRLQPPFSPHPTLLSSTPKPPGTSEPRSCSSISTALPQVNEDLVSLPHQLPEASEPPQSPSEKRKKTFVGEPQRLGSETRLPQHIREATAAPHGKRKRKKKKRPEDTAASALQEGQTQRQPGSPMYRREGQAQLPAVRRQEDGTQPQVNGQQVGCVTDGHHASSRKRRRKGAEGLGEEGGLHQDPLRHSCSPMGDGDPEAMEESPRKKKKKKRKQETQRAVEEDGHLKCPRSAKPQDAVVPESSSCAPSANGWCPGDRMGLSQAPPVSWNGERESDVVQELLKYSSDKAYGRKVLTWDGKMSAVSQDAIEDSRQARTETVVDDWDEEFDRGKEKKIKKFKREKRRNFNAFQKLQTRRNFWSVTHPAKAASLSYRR
Procedure, shortened: as §1

USP38 = biological target: T2, USP38 (UniProt Q8NB14)
T2 sequence (whole entry): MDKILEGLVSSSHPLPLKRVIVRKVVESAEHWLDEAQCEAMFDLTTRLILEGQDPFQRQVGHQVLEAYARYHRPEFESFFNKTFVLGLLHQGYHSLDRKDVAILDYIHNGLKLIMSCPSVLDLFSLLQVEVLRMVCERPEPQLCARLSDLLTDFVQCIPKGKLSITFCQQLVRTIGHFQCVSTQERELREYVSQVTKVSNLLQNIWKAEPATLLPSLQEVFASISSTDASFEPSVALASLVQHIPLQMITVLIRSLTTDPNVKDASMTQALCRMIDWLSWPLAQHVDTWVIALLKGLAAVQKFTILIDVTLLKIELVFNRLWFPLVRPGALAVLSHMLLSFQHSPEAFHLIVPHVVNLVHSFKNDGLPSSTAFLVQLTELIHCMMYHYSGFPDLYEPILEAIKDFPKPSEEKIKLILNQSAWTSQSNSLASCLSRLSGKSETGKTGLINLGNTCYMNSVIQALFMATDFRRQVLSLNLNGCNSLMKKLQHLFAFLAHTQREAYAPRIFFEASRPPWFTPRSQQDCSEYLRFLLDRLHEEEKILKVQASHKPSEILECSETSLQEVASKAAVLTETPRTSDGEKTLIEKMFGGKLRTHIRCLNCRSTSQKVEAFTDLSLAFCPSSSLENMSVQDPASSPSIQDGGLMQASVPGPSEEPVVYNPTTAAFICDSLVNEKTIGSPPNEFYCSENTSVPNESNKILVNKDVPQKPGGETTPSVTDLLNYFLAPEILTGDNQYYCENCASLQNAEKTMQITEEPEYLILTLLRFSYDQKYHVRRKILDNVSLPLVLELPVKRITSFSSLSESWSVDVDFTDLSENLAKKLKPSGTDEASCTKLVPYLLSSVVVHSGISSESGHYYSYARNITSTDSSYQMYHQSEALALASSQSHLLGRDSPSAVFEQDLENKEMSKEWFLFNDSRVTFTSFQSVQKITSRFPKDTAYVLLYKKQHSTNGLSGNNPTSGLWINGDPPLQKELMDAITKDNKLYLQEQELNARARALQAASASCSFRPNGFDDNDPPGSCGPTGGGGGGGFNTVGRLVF
Procedure, shortened: as §1

USP39 = biological target: T3, USP39 (UniProt Q53GS9)
T3 sequence (whole entry): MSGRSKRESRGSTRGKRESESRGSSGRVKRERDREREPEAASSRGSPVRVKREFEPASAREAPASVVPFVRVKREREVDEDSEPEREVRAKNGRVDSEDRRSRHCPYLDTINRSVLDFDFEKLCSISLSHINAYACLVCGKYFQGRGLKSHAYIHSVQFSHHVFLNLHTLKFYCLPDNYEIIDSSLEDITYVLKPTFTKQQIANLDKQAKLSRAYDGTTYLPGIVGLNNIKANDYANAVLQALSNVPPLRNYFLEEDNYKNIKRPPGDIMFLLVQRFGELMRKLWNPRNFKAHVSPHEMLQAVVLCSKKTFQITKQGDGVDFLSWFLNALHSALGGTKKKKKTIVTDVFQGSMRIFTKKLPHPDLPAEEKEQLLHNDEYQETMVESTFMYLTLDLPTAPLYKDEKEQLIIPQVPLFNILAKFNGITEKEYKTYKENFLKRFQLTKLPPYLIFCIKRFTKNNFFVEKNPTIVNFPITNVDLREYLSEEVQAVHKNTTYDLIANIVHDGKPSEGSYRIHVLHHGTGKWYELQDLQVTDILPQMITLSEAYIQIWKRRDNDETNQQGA
Procedure, shortened: as §1

USP4 = biological target: T4, USP4 (UniProt Q13107)
T4 sequence (whole entry): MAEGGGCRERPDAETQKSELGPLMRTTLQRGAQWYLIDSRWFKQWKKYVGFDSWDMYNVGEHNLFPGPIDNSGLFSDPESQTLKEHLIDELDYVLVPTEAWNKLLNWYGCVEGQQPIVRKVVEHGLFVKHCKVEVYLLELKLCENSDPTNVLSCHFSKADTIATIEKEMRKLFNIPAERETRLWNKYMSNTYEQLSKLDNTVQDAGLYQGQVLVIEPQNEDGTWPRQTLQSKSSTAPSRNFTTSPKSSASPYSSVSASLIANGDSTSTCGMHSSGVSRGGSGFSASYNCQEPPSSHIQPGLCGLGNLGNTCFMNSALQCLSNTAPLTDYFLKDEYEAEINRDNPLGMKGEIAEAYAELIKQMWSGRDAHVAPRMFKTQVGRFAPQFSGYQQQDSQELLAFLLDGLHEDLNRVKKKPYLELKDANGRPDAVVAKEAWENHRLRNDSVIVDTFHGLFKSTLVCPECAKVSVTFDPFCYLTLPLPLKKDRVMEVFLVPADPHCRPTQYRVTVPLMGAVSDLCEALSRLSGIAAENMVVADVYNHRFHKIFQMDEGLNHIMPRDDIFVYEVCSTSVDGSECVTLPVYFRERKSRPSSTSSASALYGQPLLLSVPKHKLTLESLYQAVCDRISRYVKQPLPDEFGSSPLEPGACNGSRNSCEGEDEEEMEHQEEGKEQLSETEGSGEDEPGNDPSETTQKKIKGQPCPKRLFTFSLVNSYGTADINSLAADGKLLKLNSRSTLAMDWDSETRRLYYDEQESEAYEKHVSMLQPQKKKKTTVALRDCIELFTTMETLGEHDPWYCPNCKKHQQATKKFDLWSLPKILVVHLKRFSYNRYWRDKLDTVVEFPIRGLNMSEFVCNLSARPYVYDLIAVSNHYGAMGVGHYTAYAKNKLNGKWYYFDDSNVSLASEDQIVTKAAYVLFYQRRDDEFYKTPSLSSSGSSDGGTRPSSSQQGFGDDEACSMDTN
Procedure, shortened: as §1

Measured: log2 ratio of Biotin-Ahx-Ub-VS probe labelling

Sequence of USP34 (Q70CQ2 whole entry, the tested form may be a part): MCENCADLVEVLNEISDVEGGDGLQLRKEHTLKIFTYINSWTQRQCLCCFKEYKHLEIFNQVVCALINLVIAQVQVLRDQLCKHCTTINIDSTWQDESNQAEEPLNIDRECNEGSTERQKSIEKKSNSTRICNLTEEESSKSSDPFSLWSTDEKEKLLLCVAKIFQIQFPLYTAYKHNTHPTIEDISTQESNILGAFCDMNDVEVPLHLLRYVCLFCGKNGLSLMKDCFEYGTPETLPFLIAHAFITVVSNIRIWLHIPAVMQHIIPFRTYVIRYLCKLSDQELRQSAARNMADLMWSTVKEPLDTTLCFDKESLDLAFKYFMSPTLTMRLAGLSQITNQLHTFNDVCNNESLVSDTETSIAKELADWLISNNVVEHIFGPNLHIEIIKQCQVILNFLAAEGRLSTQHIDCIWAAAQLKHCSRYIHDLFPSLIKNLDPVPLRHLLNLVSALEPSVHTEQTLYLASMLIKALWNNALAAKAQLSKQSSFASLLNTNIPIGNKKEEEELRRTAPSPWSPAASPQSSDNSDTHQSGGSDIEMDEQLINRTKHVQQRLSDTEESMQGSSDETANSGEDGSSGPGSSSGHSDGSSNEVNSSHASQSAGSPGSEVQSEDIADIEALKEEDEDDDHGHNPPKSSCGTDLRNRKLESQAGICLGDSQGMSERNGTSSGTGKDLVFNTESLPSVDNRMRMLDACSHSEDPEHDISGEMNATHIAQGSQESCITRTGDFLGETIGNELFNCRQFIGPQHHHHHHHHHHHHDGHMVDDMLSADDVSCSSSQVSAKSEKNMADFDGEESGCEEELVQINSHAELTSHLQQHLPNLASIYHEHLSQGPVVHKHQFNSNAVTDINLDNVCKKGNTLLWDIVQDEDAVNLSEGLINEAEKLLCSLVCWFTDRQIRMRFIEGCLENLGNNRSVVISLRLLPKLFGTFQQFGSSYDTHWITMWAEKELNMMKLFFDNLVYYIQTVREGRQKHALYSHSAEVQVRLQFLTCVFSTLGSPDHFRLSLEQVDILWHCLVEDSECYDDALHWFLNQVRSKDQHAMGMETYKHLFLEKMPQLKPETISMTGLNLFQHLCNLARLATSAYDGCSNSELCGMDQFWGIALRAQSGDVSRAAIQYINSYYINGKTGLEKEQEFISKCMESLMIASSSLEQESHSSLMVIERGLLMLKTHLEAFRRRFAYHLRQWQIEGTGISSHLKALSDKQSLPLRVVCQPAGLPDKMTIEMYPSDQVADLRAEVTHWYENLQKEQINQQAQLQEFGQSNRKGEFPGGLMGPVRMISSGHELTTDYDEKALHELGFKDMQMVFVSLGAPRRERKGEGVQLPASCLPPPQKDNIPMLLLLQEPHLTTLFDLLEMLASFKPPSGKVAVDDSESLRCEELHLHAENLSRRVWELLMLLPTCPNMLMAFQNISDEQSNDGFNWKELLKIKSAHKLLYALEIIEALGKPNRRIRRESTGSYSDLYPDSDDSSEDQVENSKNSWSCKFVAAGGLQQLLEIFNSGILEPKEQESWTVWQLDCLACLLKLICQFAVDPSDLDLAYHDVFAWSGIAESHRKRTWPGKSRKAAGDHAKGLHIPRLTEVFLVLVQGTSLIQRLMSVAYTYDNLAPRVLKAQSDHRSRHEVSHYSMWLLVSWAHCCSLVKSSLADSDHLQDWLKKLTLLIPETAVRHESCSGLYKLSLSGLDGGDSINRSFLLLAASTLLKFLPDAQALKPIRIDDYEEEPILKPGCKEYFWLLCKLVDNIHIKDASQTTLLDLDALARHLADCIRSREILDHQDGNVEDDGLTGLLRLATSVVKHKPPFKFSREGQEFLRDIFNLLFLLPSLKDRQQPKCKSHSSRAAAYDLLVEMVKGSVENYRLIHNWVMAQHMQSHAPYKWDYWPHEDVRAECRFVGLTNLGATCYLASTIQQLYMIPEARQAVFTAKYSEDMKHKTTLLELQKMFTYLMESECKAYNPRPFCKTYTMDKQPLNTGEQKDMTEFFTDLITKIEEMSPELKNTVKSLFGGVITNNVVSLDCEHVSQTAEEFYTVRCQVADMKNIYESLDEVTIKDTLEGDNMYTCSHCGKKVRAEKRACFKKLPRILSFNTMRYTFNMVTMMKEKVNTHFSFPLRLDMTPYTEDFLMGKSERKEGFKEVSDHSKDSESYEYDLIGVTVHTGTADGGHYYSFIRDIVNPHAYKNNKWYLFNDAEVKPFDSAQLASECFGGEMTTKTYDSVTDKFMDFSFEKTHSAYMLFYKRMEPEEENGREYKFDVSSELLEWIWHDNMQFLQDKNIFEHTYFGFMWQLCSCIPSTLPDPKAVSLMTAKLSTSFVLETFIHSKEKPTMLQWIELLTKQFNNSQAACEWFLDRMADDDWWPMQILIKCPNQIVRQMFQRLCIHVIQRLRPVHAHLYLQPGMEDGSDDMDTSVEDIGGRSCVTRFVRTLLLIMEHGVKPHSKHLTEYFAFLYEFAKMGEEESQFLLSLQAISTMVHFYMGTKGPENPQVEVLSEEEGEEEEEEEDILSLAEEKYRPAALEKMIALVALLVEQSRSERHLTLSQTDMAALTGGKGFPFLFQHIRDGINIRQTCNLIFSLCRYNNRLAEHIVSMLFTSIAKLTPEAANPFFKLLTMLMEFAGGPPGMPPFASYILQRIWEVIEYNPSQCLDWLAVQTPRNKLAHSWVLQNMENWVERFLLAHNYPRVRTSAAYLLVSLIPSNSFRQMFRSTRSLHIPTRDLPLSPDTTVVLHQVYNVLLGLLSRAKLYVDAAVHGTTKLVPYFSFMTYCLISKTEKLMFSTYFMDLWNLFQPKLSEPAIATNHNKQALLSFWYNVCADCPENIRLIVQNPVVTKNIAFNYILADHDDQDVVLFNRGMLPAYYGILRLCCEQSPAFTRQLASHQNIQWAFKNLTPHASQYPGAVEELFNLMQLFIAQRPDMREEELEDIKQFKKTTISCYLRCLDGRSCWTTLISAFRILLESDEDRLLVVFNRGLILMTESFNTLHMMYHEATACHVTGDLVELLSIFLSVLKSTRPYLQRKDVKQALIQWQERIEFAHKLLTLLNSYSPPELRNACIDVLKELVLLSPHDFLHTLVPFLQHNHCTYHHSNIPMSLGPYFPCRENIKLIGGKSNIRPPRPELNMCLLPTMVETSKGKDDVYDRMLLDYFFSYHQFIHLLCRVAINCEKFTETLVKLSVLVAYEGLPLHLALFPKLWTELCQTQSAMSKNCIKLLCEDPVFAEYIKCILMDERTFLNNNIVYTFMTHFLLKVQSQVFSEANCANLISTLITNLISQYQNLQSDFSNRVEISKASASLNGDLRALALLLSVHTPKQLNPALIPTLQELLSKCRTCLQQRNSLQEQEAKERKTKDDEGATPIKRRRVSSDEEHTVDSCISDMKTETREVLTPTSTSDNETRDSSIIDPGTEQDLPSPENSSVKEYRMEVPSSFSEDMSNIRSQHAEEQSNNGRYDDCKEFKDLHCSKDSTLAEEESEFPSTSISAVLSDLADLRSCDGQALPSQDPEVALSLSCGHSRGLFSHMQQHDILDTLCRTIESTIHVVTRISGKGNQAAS

N#Cc1ccccc1N1CCN(C(=O)CCl)CC1
inactive: USP34 -0.549 | USP36 -0.232 | USP38 -0.312 | USP39 0.399 | USP4 -0.61

Source: the supplement of paper PMC11732987, “Enantioselective OTUD7B fragment discovery through chemoproteomics screening and high-throughput optimisation” (Communications Chemistry, 2025)
